This note sets out measurements from PubChem BioAssay (NCATS).

The target of assay [1] is Glutathione peroxidase 1 (Homo sapiens) (UniProt P07203). Kind of assay: Primary qHTS Assay for Inhibitors of Recombinant Selenoprotein Glutathione Peroxidase 1 (GPX1) (AID 1845191). In short, it runs like this: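 NADPH consumption tracked by fluorescence at 340/450 nm between t=0 and t=15 min, room temperature. Final mix: 10 nM GPX1, 100 nM glutathione reductase, 1 mM GSH, 0.5 mM NADPH, 0.5 mM cumene hydroperoxide, 0.01% BSA; 30 min compound–enzyme preincubation.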
Sequence of Glutathione peroxidase 1 (Homo sapiens) (P07203 whole entry, looked up): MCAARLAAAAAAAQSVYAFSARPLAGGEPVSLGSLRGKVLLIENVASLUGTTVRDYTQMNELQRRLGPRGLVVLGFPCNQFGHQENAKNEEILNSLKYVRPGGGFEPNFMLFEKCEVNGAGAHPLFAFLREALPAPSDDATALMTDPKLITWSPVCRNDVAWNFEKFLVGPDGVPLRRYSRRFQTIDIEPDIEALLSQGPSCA
On the technique in general: In qHTS, concentration-response curves come from the screen itself.

For assay [2], the target named is Phospholipid hydroperoxide glutathione peroxidase GPX4 (Homo sapiens) (UniProt P36969). The assay is described as follows: Primary qHTS Assay for Inhibitors of Recombinant Selenoprotein Glutathione Peroxidase 4 (GPX4) (AID 1845192). The method in brief:
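NADPH consumption followed by fluorescence at 340/450 nm, t=0 and after 15 min at room temperature. Reaction started with cumene hydroperoxide (0.5 mM final) after 30 min compound–GPX4 preincubation; final 200 nM GPX4, 100 nM GR, 1 mM GSH, 0.5 mM NADPH.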

Inconclusive results are not listed. Where a call stands in place of a potency, no number is given. A number with no mark means an inactive call. Activity calls are given as the source filed them. The call rests on the fitted dose curve; in most records, active means well fitted inhibition curve with a large enough effect; inconclusive means small, poorly fitted or top-dose-only effect; inactive means flat fitted curve, though single readings scatter.
Further: nearly all actives have a fitted effect of over 65% in size.

Sequence of Phospholipid hydroperoxide glutathione peroxidase GPX4 (Homo sapiens) (P36969 whole entry, looked up): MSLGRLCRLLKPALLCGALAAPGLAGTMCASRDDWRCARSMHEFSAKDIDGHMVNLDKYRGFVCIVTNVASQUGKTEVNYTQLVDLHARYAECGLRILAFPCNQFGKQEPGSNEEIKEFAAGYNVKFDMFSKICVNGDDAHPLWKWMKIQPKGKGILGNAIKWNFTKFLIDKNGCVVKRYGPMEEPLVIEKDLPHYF

As for `CCOC(=O)c1cc(=O)c2c(OCC(COc3cccc4oc(C(=O)OCC)cc(=O)c34)OC(=O)[C@@H](N)CCCCN)cccc2o1`, the Potency result in assay [1] and in assay [2] was “inactive” each time.
Regarding `CCCCCC[C@@H](CCC)C(=O)O`, the Potency result in assay [1] and in assay [2] was “inactive” throughout.
With `CC1(C)S[C@@H]2[C@H](NC(=O)C(c3ccccc3)S(=O)(=O)O)C(=O)N2[C@H]1C(=O)O` (some centres not stated), the Potency entry in assay [1] and in assay [2] was “inactive” each time.
For `CC(=O)N[C@@H](CCC(N)=O)C(=O)O`, the Potency result in assay [1] and in assay [2] was “inactive” throughout.
Turning to `CC(C)=CCC/C(C)=C/CC/C(C)=C/C(=O)OCC(=O)[C@@]1(O)CC[C@H]2[C@@H]3CCC4=CC(=O)C=C[C@]4(C)[C@H]3[C@@H](O)C[C@@]21C`, the Potency result in assay [1] and in assay [2] was “inactive” throughout.
Regarding `CCCCOCCOC(=O)c1cccnc1`, the Potency entry in assay [1] and in assay [2] was “inactive” in each case.
As to `CCCCC(CC)CNC(=O)CC(C)OC(=O)CCC(=O)O` (configuration not stated), the Potency entry in assay [1] and in assay [2] was “inactive” in each case.
As for `CN(C)CCOC(c1ccccc1)c1ccc(Br)cc1` (configuration not stated), the Potency result in assay [1] and in assay [2] was “inactive” each time.
Turning to `N#C/C(=C1/SC[C@@H](c2ccc(Cl)cc2Cl)S1)n1ccnc1`, the Potency entry in assay [1] and in assay [2] was “inactive” throughout.
Turning to `CC(C)(C)CC(=O)OCC(=O)[C@@]1(O)CC[C@H]2[C@@H]3CCC4=CC(=O)C=C[C@]4(C)[C@H]3[C@@H](O)C[C@@]21C`, the Potency entry in assay [1] and in assay [2] was “inactive” in each case.
In the case of `CN(C)CCN(Cc1ccsc1)c1ccccn1`, the Potency entry in assay [1] and in assay [2] was “inactive” each time.
On to `O=C(O)c1ccccc1S`, for which the Potency entry in assay [1] and in assay [2] was “inactive” in each case.
As for `CC(=O)N(CC(O)CO)c1c(I)c(C(=O)NCCO)c(I)c(C(=O)NCC(O)CO)c1I` (configuration not stated), the Potency entry in assay [1] and in assay [2] was “inactive” each time.
Take `NS(=O)(=O)c1cc(C(=O)NN2C[C@H]3[C@H]4CCC(C4)[C@H]3C2)ccc1Cl`: the Potency entry in assay [1] and in assay [2] was “inactive” throughout.
Consider `Cc1ccc(O)cc1`, for which the Potency entry in assay [1] and in assay [2] was “inactive” in each case.
For the compound `CC(C)C[C@@H]1[C@H](c2ccccc2)OC(=O)N1CCCN1CCCCCC1`, the Potency entry in assay [1] and in assay [2] was “inactive” in each case.
As for `CCn1ccc(NS(=O)(=O)c2ccc(N)cc2)nc1=O`, the Potency result in assay [1] and in assay [2] was “inactive” in each case.
Take `CC(C)(C)NCC(O)COc1ccccc1OCC1CCCO1` (configuration not stated): the Potency entry in assay [1] and in assay [2] was “inactive” in each case.
As to `CC(C)C(=O)Nc1cccc(C2CN3CCSC3=N2)c1` (configuration not stated), the Potency result in assay [1] and in assay [2] was “inactive” each time.
Regarding `O=C(Nc1ccc(Cl)cc1)Nc1ccc(Cl)c(Cl)c1`, the Potency entry in assay [1] and in assay [2] was “inactive” each time.
`C[N+]1(C)CCC(OC(=O)C(O)(c2ccccc2)C2CCCC2)C1` (configuration not stated): the Potency entry in assay [1] and in assay [2] was “inactive” throughout.
On to `C1N2CN3CN1CN(C2)C3`, for which the Potency entry in assay [1] and in assay [2] was “inactive” throughout.
On to `CCCCCCCCCCCCCCCCCCNC(=O)OC1CCN(C(=O)OC[C@H](COC(=O)N(Cc2cccc[n+]2CC)C(=O)c2ccccc2OC)OC)CC1`, for which the Potency entry in assay [1] and in assay [2] was “inactive” in each case.
Regarding `CCCCCC1Nc2cc(C(F)(F)F)c(S(N)(=O)=O)cc2S(=O)(=O)N1` (configuration not stated), the Potency result in assay [1] and in assay [2] was “inactive” each time.
With `CC1(C)O[C@@H]2C[C@H]3[C@@H]4CCC5=CC(=O)C=C[C@]5(C)[C@@]4(F)[C@@H](O)C[C@]3(C)[C@]2(C(=O)CO)O1`, the Potency result in assay [1] and in assay [2] was “inactive” each time.
With `CC(=O)Nc1ccc(S(=O)(=O)Nc2cc(C)on2)cc1`, the Potency entry in assay [1] and in assay [2] was “inactive” each time.
